{"source": "PubChem BioAssay (NCI)", "note": "Compounds without any hit were thinned out: in the full panel of roughly 83,000, 20% have a hit.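 Assay: single dose, 48 h. Readout: percent growth (0 = no net growth; negative = cell death). Active: <10.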 The source made the active and inactive calls.", "data": [{"system": "SR leukemia", "test": "NCI-60 one-dose screen, 48 h (100 = growth as untreated, 0 = no growth, -100 = all killed)", "details": "10 µM unless noted", "protocol": "Growth inhibition of the SR human tumor cell line is measured as a screen for anti-cancer activity. Cells are grown in 96 well plates and exposed to the test compound for 48 hours. Compounds are tested at a single concentration, which is 10^-5 M for most compounds. The reported endpoint is percent growth (GI% or GIPRCNT), where numbers from 0 - 100% represent growth inhibition, and numbers from -100% - 0 represent cell death. For example, a value of 40 represents 60% growth inhibition. A value of 0 means no net growth occurred over the course of the experiment. A value of -40 indicates 40% of cells at the beginning of the experiment died by the end of the experiment. A value of -100 means all cells are dead at the end of the experiment.\nNCI-60 Human Tumor Cell Lines Screen was performed using the standard one-dose NCI protocol, which is described in more detail at https://dtp.cancer.gov/discovery_development/nci-60/default.htm.\nCompounds with GIPRCNT values below 10 were considered active. Activity score was based on GIPRCNT using the following formula: […]\nScore is 0 for GIPRCNT values of 100 or above, 50 for GIPRCNT values of 0, and 100 for GIPRCNT values of -100.", "values": [{"smiles": "COc1cc2ncnc(Nc3ccc4c(cnn4C(=O)Nc4ccccc4)c3)c2cc1OC", "growth": "1.84% (active)"}, {"smiles": "CCCCCC(=C/c1ccccc1)/C=N/N=C(N)N", "growth": "-2.56% (active)"}, {"smiles": "c1ccc(C(=NNc2nc3ccccc3o2)c2ccccn2)nc1", "growth": "11% (inactive)"}, {"smiles": "CSc1nc(N)n2nccc2n1", "growth": "111% (inactive)"}, {"smiles": "CCC(C)(C)c1ccc(OCCCCCCN2CCN(c3ccc(C)c(Cl)c3)CC2)cc1", "growth": "71.8% (inactive)"}, {"smiles": "COc1cc(-c2nn(-c3ccc(NC(=O)Nc4ccc(Cl)c(C(F)(F)F)c4)cc3)cc2-c2ccncc2)ccc1Cl", "growth": "-1.8% (active)"}, {"smiles": "CC(=O)NCCN", "growth": "97% (inactive)"}, {"smiles": "CCCCCCCCCC[N+](C)(C)C", "growth": "20.2% (inactive)"}, {"smiles": "COc1cc([C@@H]2c3cc4c(cc3[C@H](O)[C@H]3COC[C@@H]23)OCO4)cc(OC)c1OC", "growth": "25.9% (inactive)"}, {"smiles": "O=S(=O)(O)CCI", "growth": "116% (inactive)"}, {"smiles": "CC(=O)Nc1nc(C)c(C(=O)NN)s1", "growth": "107% (inactive)"}, {"smiles": "C=C[C@]1(C)C=C2C(=O)[C@@]3(O)OC[C@@]4(CCCC(C)(C)C43O)C2(O)C(O)C1", "note": "(stereo not given in full)", "growth": "-14.4% (active)"}, {"smiles": "COc1ccc(C2=C/C(=C\\c3ccc(Cl)cc3)C(=O)NN2C(=S)NN)cc1", "growth": "93% (inactive)"}, {"smiles": "Cc1cc2c(-c3nc4ccccc4n3C)c(O)c(O)cc2c(O)c1-c1c(C)cc2c(-c3nc4ccccc4n3C)c(O)c(O)cc2c1O", "growth": "56.4% (inactive)"}, {"smiles": "Cn1cnc2nc[nH]c2c1=S", "growth": "89.6% (inactive)"}, {"smiles": "COc1cc(OC)c(NC(=O)n2ncc3cc(Nc4ncnc5ccccc45)ccc32)cc1Cl", "growth": "89.6% (inactive)"}, {"smiles": "Cn1c2ccccc2c2ccccc21", "growth": "87.6% (inactive)"}, {"smiles": "CC1(C)CC(=O)C2=C(C1)Oc1nc(N)c(C#N)c(N)c1C2c1ccc(F)cc1", "note": "(stereo not given)", "growth": "55.3% (inactive)"}, {"smiles": "CCS(=O)(=O)N[C@@H]1O[C@H](COC(C)=O)C(OC(C)=O)[C@H](OC(C)=O)C1OC(C)=O", "note": "(stereo not given in full)", "growth": "104% (inactive)"}, {"smiles": "C/C=C/C/C=C/[C@H](C)C[C@H](O)[C@@H]1C[C@@H]2O[C@H]2/C=C/[C@H](O)[C@@H](O)/C=C/C[C@H](C)CC(=O)O1", "growth": "69.9% (inactive)"}, {"smiles": "Oc1ccc(Br)cc1/C=N/NC(=S)NC12CC3CC(CC(C3)C1)C2", "growth": "-7.5% (active)"}, {"smiles": "CCOC(=O)c1ccc2n1CCCc1cnc(NC(C)=O)nc1-2", "growth": "101% (inactive)"}, {"smiles": "O=C(/C=C1\\C(=O)N(Cc2ccccc2)c2ccccc21)c1ccc(OCCN2CCCCC2)cc1", "growth": "-21.6% (active)"}, {"smiles": "CC(Br)c1nc2ccccc2cc1C(N)=O", "note": "(stereo not given)", "growth": "74.9% (inactive)"}, {"smiles": "CCCC(=O)NNc1[nH]c(-c2ccc(OC)cc2)cc1C(=O)OCC", "growth": "106% (inactive)"}, {"smiles": "Oc1ccccc1\\C=N/N=C/C=C/c1ccccc1", "growth": "71.9% (inactive)"}, {"smiles": "CC/C(=N\\Nc1nc2ccccc2n1C)c1ccccn1", "growth": "3.71% (active)"}, {"smiles": "CC(C)(C)C(=O)OCOP(=O)(OCOC(=O)C(C)(C)C)C1CC(O)N(O)C1=O", "note": "(stereo not given)", "growth": "8.3% (active)"}, {"smiles": "CC(C)OC(=O)Nn1cnc2ccccc21", "growth": "-48% (active)"}, {"smiles": "CC(=O)N(N=O)c1ccc([N+](=O)[O-])cc1Cl", "growth": "63.1% (inactive)"}, {"smiles": "O=C(Nc1cccc2[nH]c(C(F)(F)F)nc12)c1ccc(F)cc1", "growth": "76.3% (inactive)"}, {"smiles": "COC(=O)c1cc(O)c2cc3c(cc2c1-c1cc(OC)c(OC)c(OC)c1)OCO3", "growth": "24.3% (inactive)"}, {"smiles": "COc1ccc(/C=N/c2cc(C(C)(C)C)nn2-c2ccccc2)cc1", "growth": "78.4% (inactive)"}, {"smiles": "CC(=N\\N=C(N)N)/C(=N/N=C(N)N)c1ccccc1", "growth": "89.3% (inactive)"}, {"smiles": "COc1ccc(-c2nc(SCC(C)C)nc(Nc3ccc(C)cc3)c2C#N)cc1", "growth": "44.3% (inactive)"}, {"smiles": "O=C(/C=C/c1ccc(Cl)cc1)c1ccc(Cl)cc1", "growth": "9.81% (active)"}, {"smiles": "COc1cccc2c1n([O-])c1cccc(OC)c1[n+]2=O", "growth": "19.8% (inactive)"}, {"smiles": "Cc1nnc(/N=C2\\NC(=O)/C(=C/C=C/c3ccccc3)S2)s1", "growth": "34.8% (inactive)"}, {"smiles": "COc1ccc(-c2nc(N)n(C(=S)Nc3ccccc3)n2)cc1", "growth": "90.8% (inactive)"}, {"smiles": "COc1cc2cn3c4ccc(O)cc4[nH]c(=O)c3c2cc1OC", "growth": "-17.5% (active)"}]}]}
